The list is not random: actives were taken first. Their share in the collection is about 6.1%.
ERK AVP inh: inhibitors of vasopressin-stimulated ERK signaling pathway. HEK293-V1b, vasopressin-stimulated pERK AlphaScreen. Potency, µM (highest dose often 57.5 µM), most hits filed as inhibitors. 72,000 compounds, 0.99% hits; also: nearly all actives have a fitted effect of over 55% in size
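Phosphorylated ERK1/2 detected via AlphaScreen bead proximity in lysates of V1b-expressing HEK293 cells given 25 nM vasopressin for 5 min after 30 min compound exposure (37 °C). AC50 from Hill equation; basal DMSO 0%, vasopressin 100%.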
FLuc inh: firefly luciferase inhibition; 72,000 compounds, 2.2% hits; purified firefly luciferase, luminescence, 8 min; Potency, µM (doses to about 57.1 µM), usual class: inhibitors; also: nearly all actives have a fitted effect of over 40% in size
Target sequence (P08659 whole entry, looked up): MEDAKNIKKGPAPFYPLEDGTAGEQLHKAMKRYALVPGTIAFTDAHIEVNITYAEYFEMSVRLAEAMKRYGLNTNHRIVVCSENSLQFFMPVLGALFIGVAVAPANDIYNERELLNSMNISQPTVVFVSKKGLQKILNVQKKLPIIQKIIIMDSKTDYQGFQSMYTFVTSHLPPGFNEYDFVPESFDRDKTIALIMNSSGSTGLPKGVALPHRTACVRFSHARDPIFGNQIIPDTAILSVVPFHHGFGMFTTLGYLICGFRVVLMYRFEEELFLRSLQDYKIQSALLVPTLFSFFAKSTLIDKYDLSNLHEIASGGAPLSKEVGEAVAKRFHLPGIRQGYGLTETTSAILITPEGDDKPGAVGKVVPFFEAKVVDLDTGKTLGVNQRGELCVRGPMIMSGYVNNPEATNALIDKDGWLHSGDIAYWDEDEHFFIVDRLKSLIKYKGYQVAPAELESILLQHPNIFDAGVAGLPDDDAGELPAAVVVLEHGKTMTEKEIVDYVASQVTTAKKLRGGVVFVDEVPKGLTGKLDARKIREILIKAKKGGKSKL
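Inhibition of light generation by firefly luciferase from ATP and luciferin was profiled with concentration-response curves per sample, ATP held at 10 uM within the enzyme's linear range. Plates were read by luminescence after an 8-minute ambient incubation.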
HEK293 cAMP cs: counter-screen for TSHR agonists: cAMP increase in parental HEK293; 73,000 compounds, 2.5% hits; AID 938; Potency, µM (highest dose often 57.1 µM), most hits filed as activators; parental HEK293 CNG cAMP sensor, membrane potential fluorescence; also: nearly all actives have a fitted effect of over 55% in size
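Counterscreen for endogenous-receptor signalling: CNG-channel HEK 293 cells report cAMP rise by membrane depolarization. After 60 min dye equilibration with 100 uM RO 20-1724, compounds incubated 30 min before bottom-read fluorescence at 590 nm.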
Bst PK mod: modulators of Bacillus stearothermophilus pyruvate kinase; 51,000 compounds, 1.2% hits; purified pyruvate kinase, luminescence ATP production; ribose 5-phosphate activator present at AC10; Potency, µM; AID 361; in the data active = potency below about 11 µM; inconclusive = mostly about 12 µM to 25 µM;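 the screen sought inhibitors and activators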
TSHR agonist: activates the human thyroid stimulating hormone receptor. P16473. HEK293-CNG-TSHR cells (CNG channel as cAMP sensor), membrane potential dye, cAMP. Potency, µM (titrated, usually from 57.1 µM), usual class: activators. 73,000 compounds, 0.48% hits; active = well fitted activation curve with a large enough effect in the main read-out, with a control signal flat, not every such curve was filed as active; inconclusive = small, poorly fitted or top-dose-only effect, or a change in a side signal; inactive = no such curve, though single readings can be large or run the other way; reference of the percent scale not stated here;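 also: the control signal comes from parental cells without the receptor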
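cAMP rise detected as CNG-channel membrane depolarization by fluorescent dye (emission 590 nm), 30 min after compound, following 60 min dye loading containing 100 uM RO 20-1724 at room temperature. Cells: TSHR/CNG HEK 293, with parental CNG HEK 293 as control.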
GBA mod: modulators of human glucocerebrosidase; P04062; purified enzyme, resorufin glucoside fluorescence (screen aimed at inhibitors), 20 min; Potency, µM; 48,000 compounds, 1.1% hits; AID 360; in the data active = potency below about 15 µM; inconclusive = mostly about 16 µM to 33 µM;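 also: the screen sought inhibitors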
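Wild-type enzyme at 0.2 nM final in 50mM citric acid/KH2PO4, 10mM sodium taurocholate, 0.01% tween-20, pH 5.9, with resorufin beta-D-glucopyranoside at 30 uM final. Compounds titrated, 20 min at RT, red fluorescence read; AC50 from titration.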
Large screens that a line does not name were inactive; ! = not active in a repeat. Unless noted, calls follow the shape of the dose curve; as a rule, active = well fitted curve in the direction sought with a large enough effect; inconclusive = small, poorly fitted or top-dose-only effect, or another doubt; inactive = no such curve, though single readings can be large; an effect the other way counts as inactive or inconclusive.

CCOC(=O)c1c(C)oc2ccc(O)c(CN3CCCCC3)c12	HEK293 cAMP cs 16µM, TSHR agonist inconclusive
CCOc1ccc(-c2nc(CSCC(=O)N3CCN(c4cccc(OC)c4)CC3)c(C)o2)cc1	ERK AVP inh 12.6µM, FLuc inh inconclusive (no result: Bst PK mod, GBA mod)
Cc1nc2c(C(=O)NCc3ccco3)cnn2c(C)c1Cc1ccc(F)cc1Cl	HEK293 cAMP cs 25.1µM, TSHR agonist inconclusive
CO[C@@H]1C=CO[C@]2(C)Oc3c(C)c(O)c4c(O)c(c(C=NN5CCN(C)CC5)c(O)c4c3C2=O)NC(=O)C(C)=CC=C[C@H](C)[C@H](O)[C@H](C)[C@H](O)[C@H](C)[C@H](OC(C)=O)[C@H]1C	ERK AVP inh inconclusive (no result: Bst PK mod, GBA mod)
COc1ccccc1C(=O)Nc1ccc2c(c1)OCO2	FLuc inh 25µM, HEK293 cAMP cs inconclusive, TSHR agonist inconclusive (no result: Bst PK mod, GBA mod)
O=C(Nc1cccc(Cl)c1)Nc1ccc2c(c1)OCO2	ERK AVP inh inconclusive, FLuc inh 16µM (no result: Bst PK mod)
C=CCOC(=O)C(C(C)=O)C(NC(=O)OC)c1cccc(C)c1 (stereo not given)	none (no result: FLuc inh, Bst PK mod, GBA mod)
COC(=O)[C@@]1(Cc2ccc(F)cc2)[C@H]2c3cc(C(=O)N(C)C)n(CCO)c3C[C@H]2CN1C(=O)c1ccccc1	none (no result: FLuc inh, Bst PK mod, GBA mod)
COc1ccccc1NC(=O)CN1CCN(CC(=O)Nc2ccc(OCc3ccccc3)cc2)CC1	ERK AVP inh inconclusive, GBA mod 10.2
COc1ccc(-c2nnc(SCC(=O)N3CCc4ccccc4C3)o2)cc1	HEK293 cAMP cs 25.1µM, Bst PK mod inconclusive, TSHR agonist inconclusive
COC(=O)CNC(=O)[C@@]1(C)C=C[C@@H](Cc2ccccc2)N1C(=O)OC	none (no result: FLuc inh, Bst PK mod, GBA mod)
COCCn1c(C)cc(C(=O)COC(=O)C23CC4CC(CC(O)(C4)C2)C3)c1C	FLuc inh 13µM
CCN(CC)S(=O)(=O)c1ccc2c(c1)c(=O)c(C(=O)NCCN(C)CCc1ccccc1)cn2C	HEK293 cAMP cs inconclusive, TSHR agonist inconclusive, GBA mod 5.6
COCCn1c(C)cc(C(=O)COC(=O)c2cc3c(s2)CCC3)c1C	HEK293 cAMP cs inconclusive, TSHR agonist inconclusive
COCCn1c(=O)c(-c2cc(F)cc(F)c2)nc2cnc(Oc3ccc(OC)cc3)nc21	HEK293 cAMP cs inconclusive, TSHR agonist inconclusive (no result: Bst PK mod, GBA mod)
NCCOc1ccccn1	none (no result: Bst PK mod, GBA mod)
CSc1nc(C)cc(Nc2ccc(O)c(CN3CCCCC3)c2)n1	none (no result: Bst PK mod, GBA mod)
O=C(O)c1ccccc1N[C@H](c1ccccc1)c1ccc2cccnc2c1O	none (no result: Bst PK mod, GBA mod)
COC(=O)[C@@]1(Cc2ccc(F)cc2)[C@H]2c3cc(C(=O)N(C)C)n(Cc4ccc(C)o4)c3C[C@H]2CN1C(=O)c1ccccc1	HEK293 cAMP cs 3.2µM, TSHR agonist inconclusive (no result: FLuc inh, Bst PK mod, GBA mod)
O=Cc1ccc(CO)o1	TSHR agonist inconclusive (no result: FLuc inh, Bst PK mod, GBA mod)
Cn1nc(C(=O)NCc2cccnc2)c2ccccc2c1=O	none
CCOC(=O)CC(=O)Nc1ccccc1C(=O)O	none (no result: Bst PK mod, GBA mod)
C=CCOc1ccc(C2N3CC4(C)CN2CC(CCC)(C3)C4=O)cc1 (stereo not given)	HEK293 cAMP cs inconclusive, TSHR agonist inconclusive, GBA mod 4.77
COc1cccc(C(=O)Nc2ccc(N(C)C)cc2)c1OC	ERK AVP inh inconclusive, FLuc inh 16µM
COc1ccccc1Nc1nnc(SCC(=O)N2CCCC2=O)s1	FLuc inh 20µM (no result: Bst PK mod)
CCCCCCn1cc(C(=O)O)c(=O)c2ccccc21	none (no result: ERK AVP inh, HEK293 cAMP cs, TSHR agonist, GBA mod)
COc1ccc2c(c1)O[C@@H]1c3ccc(OC)cc3OCC21 (stereo not given in full)	none (no result: FLuc inh, HEK293 cAMP cs, Bst PK mod, TSHR agonist, GBA mod)
Cn1c(NCc2ccccc2Cl)nc2ccccc21	FLuc inh 13µM (no result: Bst PK mod, GBA mod)
C=C1C(=O)C=C2CN(C(=O)c3ccccc3)[C@@](Cc3ccc(F)cc3)(C(=O)OC)[C@@H]12	ERK AVP inh 10µM, HEK293 cAMP cs inconclusive, TSHR agonist inconclusive (no result: FLuc inh, Bst PK mod, GBA mod)
COc1ccc(NC(=O)Nc2ccc3nccnc3c2)cc1	FLuc inh 6.3µM (no result: Bst PK mod, TSHR agonist, GBA mod)
COC(=O)c1ccc(C23CC2(C(NP(=O)(c2ccccc2)c2ccccc2)c2ccccc2)C3)cc1 (stereo not given)	HEK293 cAMP cs inconclusive, TSHR agonist inconclusive (no result: FLuc inh, Bst PK mod, GBA mod)
O=C(Cc1coc2ccc3ccccc3c12)N1CCN(c2ncccn2)CC1	HEK293 cAMP cs inconclusive, Bst PK mod 11.3, TSHR agonist inconclusive
COCCn1nnnc1C(c1ccc(OC)cc1OC)N1CCN(c2ccccc2F)CC1 (stereo not given)	HEK293 cAMP cs 25µM, TSHR agonist inconclusive
Cn1c(C(=O)NCc2cccnc2)cc2sc(Cl)cc21	HEK293 cAMP cs 25µM, TSHR agonist inconclusive (no result: ERK AVP inh, FLuc inh, Bst PK mod, GBA mod)
COc1ccc(/C=C\C(=O)Nc2ccccc2C(=O)O)cc1OC	FLuc inh 32µM! (no result: Bst PK mod, GBA mod)
O=C(Cn1nnc(-c2ccc(CN3CCOCC3)cc2)n1)N1CCCc2ccccc21	Bst PK mod 5.56
CNC(=O)CCc1nc(-c2ccc(C(C)(C)C)cc2)no1	FLuc inh 13µM, Bst PK mod inconclusive
CS(=O)(=O)Nc1cccc(-c2nc(NCCN3CCOCC3)c3ccccc3n2)c1	ERK AVP inh inconclusive (no result: Bst PK mod, GBA mod)
COc1ccc(C(c2nnnn2Cc2cccs2)N2CCN(c3ccccc3F)CC2)cc1 (stereo not given)	HEK293 cAMP cs 20µM, TSHR agonist inconclusive

Screens (PubChem BioAssay)
